# Hit rate of the full screen: of about 310,000 compounds, about 14,000 (4.5%) showed an effect of 50% or more. Effects have a minus sign here. Many of the other results were omitted from the sample, so strong results are more common in it than they were.
# Target: human ether-à-go-go-related gene (hERG) potassium channel (human, UniProt Q12809)
# Test: primary screen, population patch clamp on CHO cells stably expressing hERG; higher = less effect of the substance
# 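Further: peak tail current of the secondary pulse compared with the same well before compound.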
# Chain of human ether-à-go-go-related gene (hERG) potassium channel (Q12809 whole entry, looked up): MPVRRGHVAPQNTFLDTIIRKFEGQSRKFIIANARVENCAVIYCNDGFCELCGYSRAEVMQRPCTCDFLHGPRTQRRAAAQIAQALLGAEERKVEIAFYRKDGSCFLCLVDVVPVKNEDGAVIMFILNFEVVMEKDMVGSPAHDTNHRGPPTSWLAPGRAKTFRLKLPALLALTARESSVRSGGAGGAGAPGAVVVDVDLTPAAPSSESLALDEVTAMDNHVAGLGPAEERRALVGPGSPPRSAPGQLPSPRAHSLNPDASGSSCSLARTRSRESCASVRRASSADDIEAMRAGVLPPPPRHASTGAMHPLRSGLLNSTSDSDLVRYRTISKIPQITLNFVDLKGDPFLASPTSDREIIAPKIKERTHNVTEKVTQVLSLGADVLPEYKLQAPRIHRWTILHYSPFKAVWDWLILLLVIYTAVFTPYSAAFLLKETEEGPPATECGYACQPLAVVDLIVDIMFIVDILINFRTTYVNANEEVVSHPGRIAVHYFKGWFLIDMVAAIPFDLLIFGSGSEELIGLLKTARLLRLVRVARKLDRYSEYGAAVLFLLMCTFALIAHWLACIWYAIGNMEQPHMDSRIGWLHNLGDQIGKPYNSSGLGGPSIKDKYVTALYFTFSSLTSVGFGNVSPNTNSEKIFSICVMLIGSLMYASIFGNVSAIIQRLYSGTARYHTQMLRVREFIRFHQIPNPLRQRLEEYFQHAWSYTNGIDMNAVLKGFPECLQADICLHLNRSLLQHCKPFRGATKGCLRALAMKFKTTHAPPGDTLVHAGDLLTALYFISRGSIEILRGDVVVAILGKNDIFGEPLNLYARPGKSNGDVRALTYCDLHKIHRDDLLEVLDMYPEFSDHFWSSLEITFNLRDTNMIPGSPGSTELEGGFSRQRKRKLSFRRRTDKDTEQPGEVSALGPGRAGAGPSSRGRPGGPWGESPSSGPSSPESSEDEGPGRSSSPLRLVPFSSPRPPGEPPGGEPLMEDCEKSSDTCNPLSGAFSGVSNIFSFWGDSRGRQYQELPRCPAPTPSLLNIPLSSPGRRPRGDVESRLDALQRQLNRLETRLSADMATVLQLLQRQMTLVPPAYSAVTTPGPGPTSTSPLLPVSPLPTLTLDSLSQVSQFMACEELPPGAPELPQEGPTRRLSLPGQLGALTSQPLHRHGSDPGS
row,Compound,"hERG current change (%, negative = inhibition) at 10uM"
1,O=C(Nc1ccccc1)c1ccncc1,1.31%
2,COc1ccc(Nc2cc(C(=O)NCCCN3CCOCC3)c3ccccc3n2)cc1,-26.5%
3,CCOc1ccc(CN(C)C(=O)CNC(=O)c2ccc(Br)o2)cc1OC,-2.55%
4,Cc1ccc(-c2csc(NC(=O)CCNC(=O)c3ccccc3Cl)n2)cc1,1.5%
5,COc1ccccc1N(C(=O)CCl)c1cn(C(C)=O)c2ccccc12,-10.6%
6,CCOC(=O)c1c(NC(=O)CSc2nnnn2-c2ccccc2)sc2c1CCC(C)C2 (stereo not shown),-5.66%
7,CCOc1ccc(N(CC(=O)NCc2cccnc2)S(=O)(=O)c2ccc(F)cc2)cc1,-13.6%
8,Cc1ccc2sc(N(CCCN(C)C)C(=O)CCS(=O)(=O)c3ccccc3)nc2c1C,-6.04%
9,CSc1cccc(NC(=O)C2CCN(S(=O)(=O)c3cnc[nH]3)CC2)c1,9.39%
10,CCc1nnc(NC(=O)CSC(=S)N2CCOCC2)s1,14.6%
11,COc1ccc2cc(C(c3nnnn3C3CCCC3)N3CCOCC3)c3nnnn3c2c1 (stereo not shown),-51.7%
12,CCc1cccc(N(C(=O)c2csnn2)C(C(=O)NC(C)(C)C)c2ccccn2)c1 (stereo not shown),1.65%
13,CC(C)N1CCC(N2CCN(Cc3ccc4nonc4c3)CC2CCO)CC1 (stereo not shown),-27.5%
14,CC1CN(Cc2ccccc2)c2nc3c(c(=O)n(C)c(=O)n3C)n2C1 (stereo not shown),-36.1%
15,CN(CCc1ccccn1)C(=O)Nc1ccc(Cl)cc1,6.31%
16,O=C(CNC(=S)N(CCCN1CCOCC1)Cc1cccs1)NCc1ccc(Cl)cc1,-67.7%
17,O=C(CN1CCCCC1)N1CCc2ccccc21,-6%
18,CCCC(=O)Nc1ccc(C(=O)NNC(=O)c2cccs2)cc1,12.2%
19,COc1cccc(OCC(O)CN2C(C)CCCC2C)c1.Cl (stereo not shown),10.8%
20,CC1CC(C)CN(CCOc2ccccc2-c2ccccc2)C1.O=C(O)C(=O)O (stereo not shown),-68.5%
21,CCOCCCN(C)C1CCN(C(=O)c2oc3ccccc3c2NC(=O)COc2ccc(F)cc2)CC1,-80.1%
22,O=C(NNC1=C(C(=O)C(F)(F)F)CCC1)c1ccccc1Cl,13%
23,O=C(O)CCCC(=O)N1N=C(c2ccco2)CC1c1ccco1 (stereo not shown),9.6%

row,Compound,"hERG current change (%, negative = inhibition) at 10uM"
1,CC1CCN(C(=O)C(NS(=O)(=O)c2cccc3nsnc23)c2ccccc2)CC1 (stereo not shown),-69.5%
2,O=C(OCn1ncc(Br)c(Br)c1=O)c1c(F)cccc1F,14.9%
3,Cc1ccc(-n2cnc3c(sc4nccc(N(C)C)c43)c2=O)cc1,-16.4%
4,CC1=C(C)NC(=S)SC1,13.9%
5,Cc1ccc2nc3c(c(Nc4cccc(O)c4)c2c1)CCC3.Cl,-70%
6,Cc1ccc(NC(=O)CSc2nc(=O)n(CCCN3CCOCC3)c3c2CCCC3)cc1F,-50.2%
7,Cc1ccc2oc(C(=O)N3CCN(c4cccc(C)n4)CC3)c(C)c2c1,8.84%
8,CSc1nnc(NC(=O)c2nc(S(=O)(=O)Cc3ccccc3)ncc2Cl)s1,0.719%
9,CCS(=O)(=O)N1CCN(C2CCC(c3ccccc3)CC2)CC1.O=C(O)C(=O)O (stereo not shown),-17.2%
10,Cc1c(CC(=O)NCCCC(=O)O)c(=O)oc2cc3c(cc12)CCC(C)(C)O3,-64.5%
11,O=C(c1cc2cc(Br)ccc2[nH]1)N1CCc2ccccc21,14%
12,CN1/C(=C/C=N/n2cnnc2)C(C)(C)c2ccccc21,-1.92%
13,Cc1cc(C)c(NC(=O)c2cccc3c2C(=O)N(C2CCCCC2)C3)c(C)c1,-11%
14,CCOC(=O)CSc1nc2c(c(=O)[nH]c(=O)n2C)n1CCc1ccccc1,-1.16%
15,N=c1c2c3c(sc2ncn1CCN1CCOCC1)CCCC3,-16.9%
16,CN(C)C(CNC(=O)CSc1nc2ccccc2c(=O)n1Cc1ccco1)c1ccccc1 (stereo not shown),-67.1%
17,CC(C)(C)CC(=O)Nc1nn[nH]n1,24.3%
18,O=C(c1cc(COc2ccc(F)cc2Cl)on1)N1CCN(c2cnccn2)CC1,-46.9%
19,COc1ccc(C(=O)OCCNC(=O)c2c(Cl)nc3ccccn23)cc1.Cl,-6.58%
20,COc1ccc(CCNC(=S)N2CCN(S(=O)(=O)c3ccc(Cl)cc3)CC2)cc1,22%
21,CN(c1ccccc1)S(=O)(=O)c1cccc(NC(=O)Cn2cnc3c2c(=O)n(C)c(=O)n3C)c1,-52.6%
22,CCOC(=O)C1(CCc2ccccc2)CCN(C(=O)C2CCCO2)CC1 (stereo not shown),-13%
23,O=C(CNS(=O)(=O)c1ccc(F)cc1)N1CCN(c2ccc(F)cc2)CC1,-51.7%

row,Compound,"hERG current change (%, negative = inhibition) at 10uM"
1,Clc1ccc(Cn2ncc3c(NCc4ccccc4)ncnc32)cc1,-1.94%
2,Cc1c(NC(N)=O)c(=O)n(-c2ccccc2)n1C,3.79%
3,Cc1ccc2nc(NC(=O)CSc3nc(=O)n(CCCN(C)C)c4c3CCC4)sc2c1,-50.2%
4,COc1ccccc1N1CCN(C(=O)CSc2nc(N)cc(=O)[nH]2)CC1,6.2%
5,Cc1c(C(=O)NC2CCCc3ccccc32)oc2ccc(S(=O)(=O)N3CCOCC3)cc12 (stereo not shown),-2.45%
6,Cc1ccc2[nH]c(O)c(N=NC(=O)C3CC3c3ccccc3)c2c1Br (stereo not shown),-55.7%
7,O=c1[nH]c(O)c(C=Nc2ccccc2Oc2ccccc2)c(=O)[nH]1,15.9%
8,COc1ccc(OCC(O)CN2CCc3ccccc3C2)cc1.Cl (stereo not shown),-33.1%
9,O=Cc1cc(-c2ccccc2)[nH]c1-c1ccccc1,22.5%
10,CC(=O)Nc1ccc(NC(=O)c2c(-c3ccccc3)noc2C)cn1,15.9%
11,COCCCN1C(=O)c2ccc(C(=O)O)cc2C1=O,-0.568%
12,CC(/C=C/c1ccccc1)=N/NC(=O)c1cnccn1,2.83%
13,Cc1ccc(NC(=O)COc2ccc(CCO)cc2-n2nc3ccccc3n2)cc1C,6.89%
14,Cc1cc(C)c2[nH]c(=O)c(CN(CC3CCCO3)C(=S)NCc3ccco3)cc2c1 (stereo not shown),-4.81%
15,Cc1sc2nc(SC3CCOC3=O)n(Cc3ccccc3)c(=O)c2c1C (stereo not shown),-9.22%
16,CCOC(=O)Cc1csc(NC(=O)Cc2ccc([N+](=O)[O-])cc2)n1,-64.9%
17,Cc1ccc(-c2noc(C3CCCN(C(=O)c4ccccc4Br)C3)n2)cc1 (stereo not shown),0.00198%
18,CC1CN(CCOCCSc2ccccc2)CC(C)O1.Cl (stereo not shown),-14.9%
19,CCC(CC)C(=O)OCC(=O)Nc1cccc(S(=O)(=O)N(C)c2ccccc2)c1,14.3%
20,Cc1cccc(NC(=O)CSc2nc(=O)n(CCN3CCOCC3)c3c2CCCC3)c1C,-23.6%
21,CCOC(=O)N1CCN(CC(O)COc2ccccc2C(C)CC)CC1.Cl (stereo not shown),0.934%
22,CCCCCN1C=CC(=C2C(=O)c3ccccc3C2=O)C=C1,-61%
23,COc1cccc(CC(=O)N2CCC(n3nccc3NC(=O)C3CC3)CC2)c1,32%

row,Compound,"hERG current change (%, negative = inhibition) at 10uM"
1,COCCN(CCOC)S(=O)(=O)c1ccc(NC(=O)c2cnccn2)cc1,13.1%
2,O=C(O)c1ccc(Br)c(S(=O)(=O)N2CCCC2)c1,9.91%
3,O=C(CSc1nnc2ccc(-c3cccnc3)nn12)Nc1ccc(F)cc1F,-64.9%
4,c1coc(C2Nc3ccccc3C3OCCC23)c1 (stereo not shown),6.63%
5,Cc1ccc2oc(C(=O)N(Cc3ccc(N(C)C)cc3)CC3CCCO3)c(C)c2c1 (stereo not shown),-14.8%
6,Cc1ccc(F)cc1NC(=O)c1ccc(NS(=O)(=O)c2ccc(Br)s2)cc1,-70%
7,O=C(NNc1ncccc1-n1cccc1)c1ccc(Cl)cc1,-15.4%
8,Cc1cc(C)n(C(=O)CNC(=O)C(c2ccccc2)c2ccccc2)n1,-3%
9,COc1ccc(CC(=O)NC2CCCCCC2)c(OC)c1,-3.09%
10,O=C(CSc1nnc2ccc(-c3ccncc3)nn12)Nc1ccc(F)cc1,-63.2%
11,C=CCNC(=S)Nc1ccccc1,-8.73%
12,CCOC(=O)N1CCN(C(=O)/C(=C\c2cccs2)NC(=O)c2cccs2)CC1,-71.8%
13,CCCc1cc(=O)[nH]c(SCC(=O)Nc2nonc2N)n1,-5.4%
14,COCCNc1nnc(SCC(=O)Nc2cc(-c3ccccc3)nn2-c2ccccc2)s1,-50.9%
15,COC(=O)c1cn(CC(=O)N2CCCCCC2)c2ccccc12,-40.1%
16,CCCOC(=O)c1ccc(NC(=O)Oc2ccccc2)cc1,3.21%
17,OCC1(CCOc2ccccc2)CCN(Cc2ccc3cccc(F)c3n2)CC1,-83%
18,COCCNC(=O)C(=O)NNC(=O)CCc1ccccc1,8.78%
19,COc1ccc(CNc2nc3ccccc3n2C)c(OC)c1,-25%
20,Oc1ccc(/C=N/Nc2nc(-c3cccnc3)nc3ccccc23)c(O)c1,-2.97%
21,Cc1cc(C)cc(-c2nnc(SCC(=O)NCc3cccs3)o2)c1,4.21%
22,COCCn1c(C)cc(C2=NNC(=Nc3ccc(OC)cc3)SC2)c1C,1.3%

# From PMC4336329 (PLoS ONE, 2015)
